Out of some 190,000 compounds screened, about 810 (0.43%) were called active. No stated cut-off is given here; in the data, active means inhibition above about 50%; inactive means the rest. For the sample, actives were picked, then their nearest neighbours and some compounds at random.
What follows are compounds tested against Mannose-6-phosphate isomerase (Homo sapiens) (UniProt P34949) (assay: inhibitors of human PMI, primary screen, biochemical, fluorescence intensity, coupled assay (AID 1209;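 further: plate controls were DMSO vehicle for no effect and wells lacking substrate for full effect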)). Details: purified PMI enzyme, at 20 µM, hits give high values.
Sequence of Mannose-6-phosphate isomerase (Homo sapiens) (P34949 whole entry, looked up): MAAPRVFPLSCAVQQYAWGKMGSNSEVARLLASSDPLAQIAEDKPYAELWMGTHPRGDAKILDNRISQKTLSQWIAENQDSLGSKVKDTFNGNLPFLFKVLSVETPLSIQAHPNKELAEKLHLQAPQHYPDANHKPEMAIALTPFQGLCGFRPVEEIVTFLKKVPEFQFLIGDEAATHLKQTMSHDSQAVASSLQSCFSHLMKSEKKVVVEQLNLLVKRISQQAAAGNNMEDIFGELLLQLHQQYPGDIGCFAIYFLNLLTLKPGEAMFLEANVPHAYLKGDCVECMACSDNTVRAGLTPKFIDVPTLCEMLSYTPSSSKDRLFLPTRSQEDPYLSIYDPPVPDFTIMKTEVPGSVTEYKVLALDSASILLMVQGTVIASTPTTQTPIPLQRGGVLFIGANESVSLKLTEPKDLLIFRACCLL

inhibition, active:
NS(=O)(=O)c1ccc(NC(=S)NNC(=O)c2cccs2)cc1 63.3%
C1=C(c2ccc(-c3ccccc3)cc2)Nc2ncnn2C1c1ccco1 (stereo not given) 52.3%
CCOc1cc(C(=S)N2CCOCC2)ccc1O 66.8%
CCOC(=O)c1ccc(N=c2ssnc2Cl)cc1 66.1%
Cc1ccc(-c2nc(N)s[n+]2-c2ccccc2)cc1 106%
O=[N+]([O-])c1ccc(Cl)c(/C=N/NC(=S)Nc2ccccc2)c1 66.2%
Cc1ccc(C(=O)Nc2sc(C)c(C)c2C(=O)c2ccccc2)cc1 50.2%
COc1ccc(/C=N/NC(=O)c2nn(-c3ccc(Cl)cc3)c(=O)c3c(N)scc23)cc1 50.7%
Brc1c(NC2=NCCN2)ccc2nccnc12 54.4%
CCN(CC)S(=O)(=O)c1cccc(C(=O)N/N=C/c2ccc(O)c(O)c2O)c1 77.7%
Cc1ccc(NCc2ccc(O)c3ncccc23)cc1 50.8%
O=c1c2c([N+](=O)[O-])cc([N+](=O)[O-])cc2sn1-c1ccc(Br)cc1 109%
O=C(c1cnn2c(C(F)F)cc(C3CC3)nc12)N1CCOCC1 53.1%
COc1ccccc1-n1c(SCC(=O)NCc2ccc3c(c2)OCO3)nc2cc([N+](=O)[O-])ccc21 59.9%
Cc1noc(C)c1C(=O)OCC(=O)C12CC3CC(CC(C3)C1)C2 100%
CN(C(=S)Nc1cccnc1)c1ccc(O)cc1 59.2%
Cc1cc(-c2nsc(=O)o2)c(S(C)(=O)=O)s1 53.2%
COCC(C)N1C(=O)Cc2c1nc(N)c1c(N)nc(N3CCN(c4ccccc4F)CC3)c(C#N)c21 (stereo not given) 66.7%

inhibition, inactive:
Cn1cnc2ccc([N+](=O)[O-])cc2c1=O -6%
COc1cccc(/C=N/N2CCOCC2)c1O 4.9%
O=C(c1ccccc1)C(C(=O)N1CCc2ccccc2C1)n1ccccc1=O (stereo not given) 8.6%
COc1ccc(C(O)c2nccn2Cc2ccccc2)cc1OC (stereo not given) 9.1%
CCc1ccc(C(=O)COC(=O)CNC(=O)c2ccco2)cc1 -5.4%
O=C(CCN1C(=O)C2CC=CCC2C1=O)N1CCN(c2ccccn2)CC1 (stereo not given) -3.3%
O=C(CSCC(=O)N1CCOCC1)Nc1ccccc1 -11.1%
COc1cc2nc(CN(C)Cc3ccc(Cl)cc3)[nH]c(=O)c2cc1OC 5.6%
COCCNC(=S)Nc1cccc2cnccc12 17.7%
CS(=O)(=O)N(CC(=O)Nc1ccc(S(=O)(=O)N2CCCC2)cc1)c1ccccc1F 2.4%
COc1cccc(/C=N/NC(=O)C(=O)N/N=C/c2cccc(OC)c2OC)c1OC -0.6%
Nc1ccc2nn(-c3cccc4ccccc34)nc2c1 42.9%
CCN1CCCC1CNS(=O)(=O)c1cccc(C(F)(F)F)c1 (stereo not given) -14.5%
CCCN(C(=O)c1cn(CC)c2nc(C)ccc2c1=O)c1c(N)n(Cc2ccccc2)c(=O)[nH]c1=O 11.3%
O=C(Cc1ccccc1)NCc1ccccn1 -4.7%
CC1(C)C/C(=N\O)c2cc3c(nc2C1)CCCC3 -3%
COc1cc(CNc2ccc3[nH]c(=O)[nH]c3c2)cc(Br)c1OCC(=O)NC(C)(C)C 29.5%
CN(C)c1ccc(/C=C/C=N/Nc2nc(N3CCOCC3)nc(N3CCOCC3)n2)cc1 7.3%
COc1ccc(C(=O)CNc2ccccc2C#N)cc1 -2.6%
O=c1oc2c(CN3CCOCC3)c(O)ccc2c2ccccc12 7.2%
CC1(C)OC(=O)C(=Cc2ccc(-c3ccc(Cl)c(C(=O)O)c3)o2)C(=O)O1 -12.1%
O=C(N/C(=C\c1cccc([N+](=O)[O-])c1)C(=O)N1CCOCC1)c1ccc([N+](=O)[O-])cc1 12.3%
CCN(CC)c1cc(NCCO)c([N+](=O)[O-])c2nonc12 37.9%
COc1ccc(C(C)=O)c(OC(=O)c2ccc(OC)c(OC)c2)c1 17.5%
COc1ccccc1/C=C/C(=O)Nc1cccc(S(=O)(=O)NC2=NCCCCC2)c1 -3.7%
CCOC(=O)C[n+]1c(C)sc2ccc(OC)cc21 3.3%
O=C(CSc1nnnn1-c1ccccc1)N1CCc2ccccc2C1 4%
CN1CSC2=C(C#N)C(c3cccc(OCc4ccccc4)c3)CC(=O)N2C1 (stereo not given) 29.7%
CN1c2ccsc2C(O)=C(C(=S)Nc2ccccc2)S1(=O)=O 19.6%
CCc1nc(SC)[nH]c(=O)c1C -10.9%
CCCn1cc(CN2CCC(Cc3ccccc3)(C(=O)OCC)CC2)c(C)n1 5.2%
O=C(CCN1CCCCC1)c1ccc2c(c1)OCCO2 36.1%
NCc1oc(-c2ccccc2)cc1C(=O)O -55.4%
COC(=O)c1ccc(C2C(Oc3ccccc3)C(=O)N2CCc2ccc(OC)c(OC)c2)cc1 (stereo not given) -2.9%
Cc1cc(C)cc(-n2cc(C(=O)O)c(=O)cc2C)c1 5.3%
O=C(Nc1ccccc1NC(=O)NC1CCCCC1)NC1CCCCC1 6%
Cc1cc(N/N=C/c2ccc(Cl)cc2)nc(NCc2ccccc2)n1 21.7%
COc1cc(-c2nnc(SCc3ccccc3Cl)o2)cc(OC)c1OC 23.4%
O=C(/C=C/c1ccccc1)Nc1cccc(C(=O)O)c1 8.9%
S=C(Nc1ccc2cn[nH]c2c1)Nc1ccccc1Cl 14.1%
CC1CC1C(=O)Nc1cc(S(=O)(=O)N2CCOCC2)ccc1N1CCCC1 (stereo not given) -3.9%
CN1C(=O)/C(=C/C=C2/CCCN2C)N(C)C1=S 35.8%
Cc1cccc(N2C(=O)CC(SC(=Nc3ccccc3)Nc3ccccc3)C2=O)c1 (stereo not given) 15.7%
CS(=O)(=O)c1ccc2nc(NC(=O)CCC(=O)c3cccs3)sc2c1 -8.5%
CCC1(c2ccccc2)NC(=O)N(Cc2ccc(C(=O)OC)cc2)C1=O (stereo not given) 4.1%
Cc1ccc(S(=O)(=O)NCC(=O)N2CCCC2)cc1 -10.6%
Fc1ccc2nc(N3CCCC3)sc2c1 8.5%
O=S(=O)(c1ccc2c(c1)oc1ccccc12)N1CCOCC1 9.1%
COc1ccc2c(c1)C(=O)N(c1ccccc1C)C(=O)C2(C)C -9.2%
Cc1noc(C)c1COc1ccc(C(=O)OCC(=O)NCc2ccccc2Cl)cc1 22.4%
CSc1nc2sc(-c3ccccc3)cc2c(=O)n1N -6.6%
O=S1(=O)NC(=NCCc2ccccn2)c2ccccc21 -7.8%
S=C(N/N=C/c1ccccc1Cl)Nc1ccccc1 12.3%
COc1ccc(/C(N)=N/OC(=O)CSc2ccc(C)cc2)cc1OC 14.6%
COc1ccc(CCN2CC(C#N)=C3c4cc(OC)c(OC)cc4CCN3C2)cc1OC 18.8%
N=C1C(c2ccccc2)=C(O)CN1c1cccc(S(N)(=O)=O)c1 10.1%
COc1ccc(/C=N/NC(=S)SC)cc1OC 12.8%
COc1ccccc1NC(=O)N(Cc1cccs1)Cc1cc2cc3c(cc2[nH]c1=O)OCO3 9.9%
Cc1cccnc1NCc1ccc(O)c2ncccc12 48.4%
Cc1ccc(C)c(C(C)NC(=O)c2ccccc2Br)c1 (stereo not given) -5.5%
COC(=O)CN(c1ccc(Cl)cc1C)S(C)(=O)=O 1.2%
O=C(NCC1CCCO1)c1ccccc1 (stereo not given) 11.6%
CCN(CC)c1ccc(/C=N/Nc2nc3ccccc3[nH]2)c(O)c1 29.1%
C[n+]1ccccc1C1CCCC/C1=N\Nc1ccc([N+](=O)[O-])cc1[N+](=O)[O-] (stereo not given) -5.6%
O=C(CCc1ccc(S(=O)(=O)N2CCOCC2)cc1)N/N=C/c1cccc(O)c1 11.1%
OCCCc1ccc(O)c(O)c1 35.2%
COc1ccc(C2(c3ccc(O)cc3O)CC(c3ccccc3Cl)NC(=S)N2)cc1 (stereo not given) 11.9%
COc1ccc(NS(=O)(=O)c2ccc(N3CCOCC3)c(NC(=O)C(C)C)c2)cc1 -20%
O=C(COC(=O)c1ccc(Br)cc1)NCc1ccc(F)cc1 -1.2%
COc1ccc(CCNC(=O)c2nnn(CC(=O)Nc3cccc(F)c3)c2N)cc1OC -0.3%
CC(=O)c1nnn(-c2ccc([N+](=O)[O-])cc2C)c1C -15.2%
CCOc1cc(C2NC(=O)NC(c3ccccc3)=C2C(C)=O)ccc1OC(C)=O (stereo not given) 7%
CS(=O)(=O)Nc1ccc2[nH]c(=O)[nH]c2c1 3.3%
O=C(COC(=O)c1ccccc1Br)NCCC1=CCCCC1 5.8%
Cc1noc(C)c1C(=O)OCC(=O)NC(=O)NC12CC3CC(CC(C3)C1)C2 -2.2%
COc1ccc(Cl)cc1Nc1ncnc2sc(C)c(S(=O)(=O)N3CCC(C)CC3)c12 5.4%
CC(=O)c1cccc(NC(=O)NNC(=O)CCC(=O)Nc2ccc(C)c(C)c2)c1 -12%
CCCCCc1nc2sc3c(c2c(=O)n1N)CCC3 -5.8%
Cc1sc(NC(=S)NC(=O)c2ccco2)c(C#N)c1C 4.5%
O=C(NCc1cn2ccccc2n1)c1ccccc1 -15.8%
COc1ccc(/C=N/Nc2cc(C)nc(N)n2)cc1 12.1%
Cc1ccc2c(c1)cc(CN(Cc1ccc3c(c1)OCO3)S(=O)(=O)c1ccccc1)c1nnnn12 12.1%
O=C(NCc1ccco1)c1cccc(Nc2nc3ccc(Br)cc3[nH]2)c1 22%
COc1ccc(CC(=O)N2CCN(C(=O)Cc3ccc(OC)cc3)CC2)cc1 7.3%
O=C(Nc1ccc(N=Nc2ccccc2)cc1)c1cccc(Cl)c1 7.7%
O=C(CSc1ncccn1)N1CCN(C(c2ccccc2)c2ccccc2)CC1 20.8%
Cc1cc(C)c(NC(=O)COC(=O)c2cccc3c2C(=O)c2ccccc2C3=O)c(C)c1 5.1%
